Shown is part of a subset that was picked to be rich in the strongest signals.

One molecule from the supplement of paper PMC8728848 can be followed below.

Holding throughout (assay): glycan array binding signal (z-score within array); higher = stronger binding
Holding throughout (conditions): glycan notation: IUPAC condensed, linker removed

Assay [1] deals with Fuc(a1-2)[Gal(a1-3)]Gal. An outline of the steps:
(§1)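 The binding signal is a Z-score computed within each array and averaged over linkers. Arrays of the same protein sequence at different concentrations or buffers were also averaged together. Data originate from 3228 arrays in the Consortium for Functional Glycomics database, kept only where the protein sequence was available.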

In assay [2] the target is Fuc(a1-3)GlcNAc. An outline of the steps:
as §1

In assay [3] the target is Gal(b1-3)[Neu5Ac(a2-6)]GalNAc. An outline of the steps: as §1
Assay [4] addresses Gal(b1-4)GlcNAc(b1-6)GalNAc. A digest of the protocol:
as §1

Assay [5] addresses Glc(b1-4)Glc. A digest of the protocol:
as §1

In assay [6] the target is GlcNAc(b1-4)[GlcNAc(b1-6)]GalNAc. An outline of the steps:
as §1

Assay [7] concerns the target Man(a1-2)Man(a1-6)[Man(a1-3)]Man(a1-6)[Man(a1-2)Man(a1-2)Man(a1-3)]Man(b1-4)GlcNAc(b1-4)GlcNAc. An outline of the steps:
as §1

Assay [8] has as its target Neu5Ac(a2-3)Gal(b1-3)GalNAc. A digest of the protocol: as §1
Assay [9] concerns the target Neu5Ac(a2-3)Gal(b1-3)[Neu5Ac(a2-6)]GalNAc. An outline of the steps:
as §1

The target in assay [10] is Neu5Ac(a2-6)Gal(b1-4)GlcNAc. An outline of the steps: as §1
For assay [11], the target named is Neu5Ac(a2-8)Neu5Ac(a2-3)Gal(b1-4)Glc. A digest of the protocol: as §1
The target in assay [12] is Neu5Ac9Ac(a2-6)Gal(b1-4)GlcNAc. A digest of the protocol:
as §1

B1: TES70 (Toxocara canis), Q9XYV5 (protein)
chain: MISVVLVAIALQISGSYAGACNSINDCGLFETCVNNMCVPDNMGCPMPCQAGQVCVPPNCVAAPAPQPVTTTTAAATTTTSARGRCNANAQCGAFEVCVNGMCQPNNAGCNPPCAANQVCVAPNCVPAPIPPPAQSTTTAPATTRAPPSCPPSWSPFSGHCYYVAVGSFLFNQASDWCTQTNSRPVWFDQSNVGTFGAELYFINVLAASRGVQTYWLGLNRQFGQWVWTNGSPLIFSNWRGSEPDGCCGGNVTCALVNYANPFGQWDDAGCGNIWRNPQGFICKKPLA
As for B1, the “glycan array binding signal (z-score)” value in assay [1] is -0.052; in assay [2], -0.169; in [3], 0.002; in assay [4] it was 0.229; in assay [5], -0.156; in assay [6], 0.013. Moreover, the “glycan array binding signal (z-score)” value in [7] was -0.137; in assay [8] it was 0.672; in [9], -0.065; in [10] it was 6.41; in assay [11], -0.14; in assay [12], -0.172.
